According to PubChem BioAssay AID1159580 (chemical genetic matrix, 2015):
Several values for one entry are separate records, joined by “and”; a condition that tells them apart may be missing. Equal values may be shown once. In all, about 5,500 compounds went through this assay and about 2,000 (36%) were called active. Roughly 18% stayed inconclusive and do not appear here. No stated cut-off is given here; in the data, active means normalized growth mostly below about 0.91 (no sharp cut-off); inconclusive means no clear call, values can overlap the other calls; inactive means mostly above about 0.92. The list shows a part of the results.

Assay: chemical genetic growth profiling, strain panel (AID 1159580);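 further: tested at 20 µM; growth read once vehicle control cultures reached saturation at 30 °C; 1 = growth at the plate median or of vehicle wells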
Conditions: S. cerevisiae deletion strains, growth OD

Measured: normalized growth

CS(=O)(=O)c1ccc(C2=C(c3ccccc3)C(=O)OC2)cc1
inactive: locus YAL013W, strain DEP1, stronger effect = lower value 0.996 | locus YAL021C, strain ccr4, stronger effect = lower value 0.955 | locus YAL026C, strain drs2, stronger effect = lower value 0.985 | locus YAL030W, strain snc1, stronger effect = lower value 0.971 | locus YBL061C, strain skt5, stronger effect = lower value 0.972 | locus YBR009C, strain hhf1, stronger effect = lower value 0.959 | locus YBR021W, strain FUR4, stronger effect = lower value 0.986 | locus YBR023C, strain chs3, stronger effect = lower value 0.979 | locus YBR171W, strain sec66, stronger effect = lower value 0.983 | locus YBR229C, strain ROT2, stronger effect = lower value 1 | locus YBR231C, strain swc5, stronger effect = lower value 1 | locus YBR279W, strain paf1, stronger effect = lower value 0.987 | locus YCL011C, strain gbp2, stronger effect = lower value 0.975 | locus YCL016C, strain dcc1, stronger effect = lower value 0.98 | locus YCL029C, strain bik1, stronger effect = lower value 0.994 | locus YCL061C, strain MRC1, stronger effect = lower value 0.986 | locus YCL069W, strain vba3, stronger effect = lower value 0.976 | locus YCR088W, strain abp1, stronger effect = lower value 0.985 | locus YDL005C, strain med2, stronger effect = lower value 0.983 | locus YDL035C, strain GPR1, stronger effect = lower value 0.973 | locus YDL040C, strain nat1, stronger effect = lower value 0.984 | locus YDL074C, strain BRE1, stronger effect = lower value 0.929 | locus YDL101C, strain DUN1, stronger effect = lower value 0.99 | locus YDL134C, strain PPH21, stronger effect = lower value 1.01 | locus YDL185W, strain tfp1, stronger effect = lower value 0.963 | locus YDL192W, strain arf1, stronger effect = lower value 0.98 | locus YDR001C, strain nth1, stronger effect = lower value 0.985 | locus YDR069C, strain doa4, stronger effect = lower value 0.967 | locus YDR101C, strain arx1, stronger effect = lower value 0.995 | locus YDR137W, strain rgp1, stronger effect = lower value 1.02 | locus YDR150W, strain NUM1, stronger effect = lower value 0.991 | locus YDR159W, strain sac3, stronger effect = lower value 0.968 | locus YDR162C, strain NBP2, stronger effect = lower value 0.979 | locus YDR195W, strain ref2 0.963 | locus YDR297W, strain sur2, stronger effect = lower value 0.983 | locus YDR318W, strain mcm21, stronger effect = lower value 0.983 | locus YDR334W, strain swr1, stronger effect = lower value 0.968 | locus YDR335W, strain msn5, stronger effect = lower value 0.982 | locus YDR388W, stronger effect = lower value 0.991 | locus YDR392W, strain spt3, stronger effect = lower value 0.954 | locus YDR502C, strain sam2, stronger effect = lower value 0.983 | locus YEL003W, strain gim4, stronger effect = lower value 0.977 | locus YEL037C, strain rad23, stronger effect = lower value 0.992 | locus YEL061C, strain CIN8 (second series), stronger effect = lower value 0.97 | locus YEL061C, strain CIN8, stronger effect = lower value 0.984 | locus YER015W, strain faa2, stronger effect = lower value 0.98 | locus YER016W, strain bim1, stronger effect = lower value 0.985 | locus YER110C, stronger effect = lower value 0.988 | locus YER111C, strain swi4, stronger effect = lower value 0.978 | locus YER155C, strain BEM2 (second series), stronger effect = lower value 0.98 | locus YER155C, strain BEM2, stronger effect = lower value 1.04 | locus YER167W, strain BCK2, stronger effect = lower value 0.989 | locus YFR010W, strain ubp6, stronger effect = lower value 0.961 | locus YGL078C, strain dbp3, stronger effect = lower value 0.996 | locus YGL086W, strain mad1, stronger effect = lower value 0.983 | locus YGL167C, strain pmr1, stronger effect = lower value 0.971 | locus YGL173C, strain kem1, stronger effect = lower value 0.989 | locus YGL227W, strain vid30, stronger effect = lower value 0.969 | locus YGL240W, strain doc1, stronger effect = lower value 0.975 | locus YGL248W, strain PDE1, stronger effect = lower value 1 | locus YGL253W, strain hxk2, stronger effect = lower value 0.987 | locus YGR078C, strain PAC10, stronger effect = lower value 0.957 | locus YGR135W, strain pre9, stronger effect = lower value 0.979 | locus YGR229C, strain SMI1, stronger effect = lower value 0.971 | locus YGR252W, strain gcn5, stronger effect = lower value 0.967 | locus YHR013C, strain ard1, stronger effect = lower value 0.971 | locus YHR027C, strain rpn1, stronger effect = lower value 0.963 | locus YHR030C, strain SLT2, stronger effect = lower value 0.994 and 1.03 | locus YHR079C, strain IRE1 (second series), stronger effect = lower value 0.992 | locus YHR079C, strain IRE1, stronger effect = lower value 1.03 | locus YHR094C, strain hxt1, stronger effect = lower value 0.984 | locus YHR129C, strain ARP1, stronger effect = lower value 1 | locus YHR142W, strain chs7, stronger effect = lower value 0.984 | locus YHR200W, strain rpn10, stronger effect = lower value 0.969 | locus YIL066C, strain RNR3, stronger effect = lower value 1.01 | locus YIL073C, strain SPO22, stronger effect = lower value 0.936 | locus YIL125W, strain kgd1, stronger effect = lower value 0.999 | locus YIR030C, strain dcg1, stronger effect = lower value 0.987 | locus YJL092W, strain hpr5, stronger effect = lower value 0.984 | locus YJL095W, strain BCK1 (second series), stronger effect = lower value 0.977 | locus YJL095W, strain BCK1, stronger effect = lower value 0.951 and 1.01 | locus YJL115W, strain asf1, stronger effect = lower value 0.962 | locus YJL129C, strain trk1, stronger effect = lower value 0.978 | locus YJL134W, strain LCB3, stronger effect = lower value 0.998 | locus YJL154C, strain vps35, stronger effect = lower value 0.991 | locus YJL164C, strain tpk1, stronger effect = lower value 0.965 | locus YJL166W, strain qcr8, stronger effect = lower value 0.986 | locus YJL168C, strain set2, stronger effect = lower value 0.993 | locus YJL187C, strain SWE1 (second series), stronger effect = lower value 0.989 | locus YJL187C, strain SWE1, stronger effect = lower value 0.981 | locus YJR043C, strain POL32, stronger effect = lower value 0.955
